Consider 86 sequences from the supplement of paper PMC3334620.

Whole data set: some 33,000 sequences, median “E-score (-0.5 to 0.5)” near -0.012, cut for the highest 2% near 0.27. Only a selection was taken, and the highest values are over-represented in it overall.

This assay concerns the target T1, Vhr1 (UniProt P40522).
T1 sequence: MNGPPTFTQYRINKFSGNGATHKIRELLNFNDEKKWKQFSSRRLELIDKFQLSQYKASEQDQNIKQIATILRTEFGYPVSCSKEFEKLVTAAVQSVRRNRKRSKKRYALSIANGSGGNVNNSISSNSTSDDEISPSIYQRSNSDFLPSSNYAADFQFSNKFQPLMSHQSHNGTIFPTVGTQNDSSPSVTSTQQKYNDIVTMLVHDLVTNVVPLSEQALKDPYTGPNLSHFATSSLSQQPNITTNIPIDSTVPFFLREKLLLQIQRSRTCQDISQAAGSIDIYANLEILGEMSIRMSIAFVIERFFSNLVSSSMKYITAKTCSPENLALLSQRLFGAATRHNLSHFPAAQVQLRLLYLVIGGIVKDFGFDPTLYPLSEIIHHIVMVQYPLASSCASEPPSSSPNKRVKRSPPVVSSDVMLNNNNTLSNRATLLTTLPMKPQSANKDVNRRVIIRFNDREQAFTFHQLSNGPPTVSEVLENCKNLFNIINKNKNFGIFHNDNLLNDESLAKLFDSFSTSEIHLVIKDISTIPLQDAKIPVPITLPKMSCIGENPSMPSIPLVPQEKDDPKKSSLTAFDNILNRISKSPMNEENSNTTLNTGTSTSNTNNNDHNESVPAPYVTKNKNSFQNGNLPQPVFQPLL
In words: PBM E-score (8-mer binding enrichment) (E-score (-0.5 to 0.5)); higher = stronger / more preferred TF binding. The settings on record: protein concentration: 200 nM; construct: GST-full length. As for the experimental part:
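Universal 'all 10-mer' protein binding microarrays (Agilent AMADID 015681) probed with GST-tagged S. cerevisiae TFs (full-length or DBD) made by in vitro transcription/translation (PURExpress), about 100-200 nM. Bound TF was detected with fluorescent anti-GST. Each ungapped 8-mer (which stands for itself and its reverse complement) is scored by the PBM enrichment score (E-score), a modified Wilcoxon-Mann-Whitney statistic from -0.5 to +0.5, computed with the Universal PBM Analysis Suite. Scale: above 0.35 generally sequence-specific binding.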
On to AATCATAT, for which the “PBM E-score” value turned out to be 0.296.
The value for CTTATACC was -0.0429; that for ACTCGCGC was 0.273.
In the case of ACCGCCAC it was 0.0902; in that of AGTCCCCG, 0.0704.
The value for ATAGGGTC was 0.197.
Turning to AGAGACTC, the “PBM E-score” value is 0.222.
In the case of AATCATAC it was 0.4.
The value for ATCGTGAC was 0.113; that for ACACAGCG was 0.312.
The value for CCCAGCAG was 0.0474.
As to CCGGTAGC, the “PBM E-score” value came to -0.00183.
In the case of CCTCATGC it was 0.0272; in that of ACCGCGGG, 0.312; in that of CAACCTCC, 0.0131.
In the case of TGAAATAA it was -0.158; in that of TGTACACA, 0.0228.
With ACTAGTCA, the “PBM E-score” value stood at 0.292.
As for CCGAGTAG, the “PBM E-score” value was 0.1.
In the case of GGTCGACA it was -0.0223; in that of ATTCAATA, -0.0197; in that of ATGGTAGG, 0.104.
For AGTCTACC, the “PBM E-score” value is -0.0695.
The value for AGACTTGC was -0.249; that for CGGGAGAC was -0.0366.
In the case of ACGACTTA it was -0.0824.
In the case of ACCCTCCC it was 0.307; in that of GCCCAGAC, -0.15.
In the case of CACATGAC, the “PBM E-score” value stood at 0.272.
In the case of CTTTAACC it was -0.127; in that of TCTCACCA, 0.0878; in that of CCTTCTGA, -0.149.
The value for CACTGCCG was 0.173; that for GGCTCTAA was -0.0817; that for ACAGTGGA was -0.0091.
As for ATCATCAG, the “PBM E-score” value turned out to be 0.0874.
The value for GGGACACA was 0.297.
In the case of AATCAGTG it was 0.0903.
In the case of CCATATGA it was 0.176; in that of CAAGGCAC, -0.0306; in that of CGTGGTGA, -0.158.
On to ATTAGTCC, for which the “PBM E-score” value was 0.122.
In the case of ACTACTCA it was 0.238; in that of CAGCAGCG, -0.0154.
The value for GTCACACA was 0.303; that for ATCATGAA was 0.118.
In the case of GGGATCAA it was -0.109.
In the case of ACTCGCTA, the “PBM E-score” value was 0.133.
In the case of TGAATCCA, the “PBM E-score” value came to 0.185.
The value for ATGATTAC was 0.391.
In the case of ATGCATGA it was 0.165.
The value for AAGCTCCG was -0.173; that for CTGATTTC was -0.00794; that for CTAAACAG was -0.00454.
Take AGGATTGG: the “PBM E-score” value stood at -0.0691.
The value for ATGAGCCA was 0.271; that for AAGTGTGT was 0.0443; that for CCGTTCAG was -0.184.
Turning to ACGATTAC, the “PBM E-score” value is 0.161.
Regarding GCCCACCA, the “PBM E-score” value was -0.125.
The value for TCTAGTCA was 0.218; that for GCAATCAC was 0.159; that for CGGCCGAA was 0.185.
In the case of GTGGGTCA it was 0.365.
CCATCGAG: the “PBM E-score” value was found to be 0.0908.
In the case of AAAGTTCG it was -0.228; in that of AGGAATCC, 0.119; in that of ATGACCAC, 0.176.
In the case of CCGTCATC it was -0.0774; in that of CACACAGC, 0.307.
In the case of AAGTCATC it was 0.323.
As for CATACTAG, the “PBM E-score” value came to 0.238.
For TTCCTCAA, the “PBM E-score” value came to -0.19.
In the case of AACACAGG it was 0.0235; in that of CATTCGCC, 0.00808.
For AATGATGC, the “PBM E-score” value was 0.0924.
The value for ATTATACC was 0.112; that for GACTCATA was 0.388.
In the case of CCTGACAA it was 0.0179; in that of GACTCCGC, 0.38; in that of TCACACCA, 0.17.
In the case of AGGACTAC it was 0.067; in that of ATACTCAC, 0.17; in that of ATGACTGG, 0.298.
For the sequence GTAGGTAA, the “PBM E-score” value is -0.114.
In the case of TACCGCGA it was 0.107.
